Laboratory results as given in PubChem BioAssay (NCATS).
Records with an inconclusive call do not appear. Unmarked numbers belong to inactive results. Calls follow the shape of the dose curve; as a rule, active = well fitted curve in the direction sought with a large enough effect; inconclusive = small, poorly fitted or top-dose-only effect, or another doubt; inactive = no such curve, though single readings can be large; an effect the other way counts as inactive or inconclusive.

Experiment: qHTS of pediatric cancer cell lines to identify multiple opportunities for drug repurposing: Primary screen for BT-37 cells (AID 1347094);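 also: plate controls were DMSO for no effect and bortezomib for full effect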
Conditions: BT-37 viability, CellTiter-Glo luminescence, 48 h; series mostly up to 57.3 µM; activity change, negative = cytotoxic: at the top concentration
In short: (§1)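 Phenotypic viability qHTS, 48 h compound exposure, CellTiter-Glo luminescence read-out; multi-concentration dosing so that potency and efficacy derive directly from the primary screen's curves.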

Compound	activity change, negative = cytotoxic
O=C(CN1CCN(Cc2ccc3c(c2)OCO3)CC1)N1c2ccccc2Sc2ccccc21	-15.8%
NS(=O)(=O)Cc1noc2ccccc12	3.64%
OC[C@H]1O[C@@H](Oc2ccc(O)cc2)[C@H](O)[C@@H](O)[C@@H]1O	2.62%
NCc1ccccc1Sc1ccccc1CO	4.37%
CCC1NC(=O)c2cc(S(N)(=O)=O)c(Cl)cc2N1 (configuration not stated)	-2.09%
CC(=O)NO	14.7%
O=C(Nc1ccc([N+](=O)[O-])cc1)Nc1ccc([N+](=O)[O-])cc1	-1.18%
C#C[C@]1(O)CC[C@H]2[C@@H]3CCC4=CC(=O)CC[C@@H]4[C@H]3CC[C@@]21CC	3.57%
Cc1ncc(CO)c(C=O)c1O	-0.122%
COc1cc(C(=O)NCc2ccc(OCCN(C)C)cc2)cc(OC)c1OC	-0.176%
Nc1ccc(S(=O)(=O)NCc2ccccc2)cc1	-3.7%
CCCCCCCCCCCCSCCOCCO	6.86%
O=C(O)CCNC(=O)c1ccccc1	0.194%
OCc1ccccn1	1.38%
NS(=O)(=O)c1ccc(Cl)c(S(N)(=O)=O)c1	-8.23%
CCCN(CCC)S(=O)(=O)c1ccc(C(=O)O)cc1	8.25%
CC1CCc2c(N3CCC(O)CC3)c(F)cc3c(=O)c(C(=O)O)cn1c23 (configuration not stated)	-21.2%
CC(=O)NCCCCCC(=O)O	15.2%

Compound	activity change, negative = cytotoxic
COc1ccc2c(c1)c1c3n2CCN(C)C3=NCC1	-4.48%
CCN(CC)CCOc1ccccc1C(=O)CCc1ccccc1	-25.8%
CCN[C@@H]1C[C@H](N)[C@@H](OC2OC(CN)=CCC2N)[C@H](O)[C@H]1O[C@H]1OC[C@](C)(O)[C@H](NC)[C@H]1O (some centres not stated)	5.98% [at 0.745 µM]
CN(C)CCOC(=O)C(c1ccccc1)C1(O)CCCC1 (configuration not stated)	-20.8%
O=C(O)P(=O)(O)O	13.2%
CC1(COc2ccc(CC3SC(=O)NC3=O)cc2)CCCCC1 (configuration not stated)	-7.31%
COc1cc(NS(=O)(=O)c2ccc(N)cc2)ncn1	6.17%
Cc1ccc(S(=O)(=O)NC(=O)NC2CCCC2)cc1	15.4%
O=[N+]([O-])c1cccc(S(=O)(=O)NCCNS(=O)(=O)c2cccc([N+](=O)[O-])c2)c1	-6.5%
c1ccc(-c2nc[nH]c2-c2ccccc2)cc1	-13.4%
CCc1ccc(C(=O)C(C)CN2CCCCC2)cc1 (configuration not stated)	-3.66%
C=C[C@@]1(C)CC(=O)[C@]2(O)[C@@]3(C)[C@@H](O)CCC(C)(C)[C@@H]3[C@H](O)[C@H](OC(C)=O)[C@@]2(C)O1	11.6%
CN1CCN(C2=Nc3ccccc3Sc3ccc(Cl)cc32)CC1	-15.9%
CCN(CC)CCNC(=O)COc1ccc(OC)cc1	-8.26%
CCCCCCCCCCCCCC(=O)OC(C)C	12.4%
Cc1nc(-c2ccc(Cl)cc2)oc1COC(C)(C)C(=O)O	2.08%
O=C(O)CCc1nc2ccccc2[nH]1	4.84%
CCOc1ccc(NC(C)=O)cc1	-11%

Experiment: qHTS of pediatric cancer cell lines to identify multiple opportunities for drug repurposing: Primary screen for NB-EBc1 cells (AID 1347095);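 also: plate controls were DMSO neutral control for no effect and bortezomib for full effect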
Conditions: NB-EBc1 neuroblastoma viability, CellTiter-Glo luminescence, 48 h; series mostly up to 46 µM; activity change, negative = cytotoxic: at the top concentration
In short: as §1

Compound	activity change, negative = cytotoxic
O=C(CN1CCN(Cc2ccc3c(c2)OCO3)CC1)N1c2ccccc2Sc2ccccc21	1.71%
NS(=O)(=O)Cc1noc2ccccc12	16.9%
OC[C@H]1O[C@@H](Oc2ccc(O)cc2)[C@H](O)[C@@H](O)[C@@H]1O	2.78%
NCc1ccccc1Sc1ccccc1CO	17.1%
CCC1NC(=O)c2cc(S(N)(=O)=O)c(Cl)cc2N1 (configuration not stated)	11.4%
CC(=O)NO	17.6%
O=C(Nc1ccc([N+](=O)[O-])cc1)Nc1ccc([N+](=O)[O-])cc1	21.3%
C#C[C@]1(O)CC[C@H]2[C@@H]3CCC4=CC(=O)CC[C@@H]4[C@H]3CC[C@@]21CC	-0.777%
Cc1ncc(CO)c(C=O)c1O	7.7%
COc1cc(C(=O)NCc2ccc(OCCN(C)C)cc2)cc(OC)c1OC	-3.55%
Nc1ccc(S(=O)(=O)NCc2ccccc2)cc1	-3.75%
CCCCCCCCCCCCSCCOCCO	1.54%
O=C(O)CCNC(=O)c1ccccc1	34.9%
OCc1ccccn1	7.32%
NS(=O)(=O)c1ccc(Cl)c(S(N)(=O)=O)c1	-5.71%
CCCN(CCC)S(=O)(=O)c1ccc(C(=O)O)cc1	9.06%
CC1CCc2c(N3CCC(O)CC3)c(F)cc3c(=O)c(C(=O)O)cn1c23 (configuration not stated)	77.8%
CC(=O)NCCCCCC(=O)O	-0.276%

Compound	activity change, negative = cytotoxic
COc1ccc2c(c1)c1c3n2CCN(C)C3=NCC1	9.35%
CCN(CC)CCOc1ccccc1C(=O)CCc1ccccc1	-11.3%
CCN[C@@H]1C[C@H](N)[C@@H](OC2OC(CN)=CCC2N)[C@H](O)[C@H]1O[C@H]1OC[C@](C)(O)[C@H](NC)[C@H]1O (some centres not stated)	-22.3% [at 0.597 µM]
CN(C)CCOC(=O)C(c1ccccc1)C1(O)CCCC1 (configuration not stated)	10.6%
O=C(O)P(=O)(O)O	13.9%
CC1(COc2ccc(CC3SC(=O)NC3=O)cc2)CCCCC1 (configuration not stated)	9.59%
COc1cc(NS(=O)(=O)c2ccc(N)cc2)ncn1	6.28%
Cc1ccc(S(=O)(=O)NC(=O)NC2CCCC2)cc1	7.17%
O=[N+]([O-])c1cccc(S(=O)(=O)NCCNS(=O)(=O)c2cccc([N+](=O)[O-])c2)c1	30.9%
c1ccc(-c2nc[nH]c2-c2ccccc2)cc1	19.2%
CCc1ccc(C(=O)C(C)CN2CCCCC2)cc1 (configuration not stated)	-7.06%
C=C[C@@]1(C)CC(=O)[C@]2(O)[C@@]3(C)[C@@H](O)CCC(C)(C)[C@@H]3[C@H](O)[C@H](OC(C)=O)[C@@]2(C)O1	33.2%
CN1CCN(C2=Nc3ccccc3Sc3ccc(Cl)cc32)CC1	-6.57%
CCN(CC)CCNC(=O)COc1ccc(OC)cc1	-6.57%
CCCCCCCCCCCCCC(=O)OC(C)C	19.2%
Cc1nc(-c2ccc(Cl)cc2)oc1COC(C)(C)C(=O)O	12%
O=C(O)CCc1nc2ccccc2[nH]1	-7.76%
CCOc1ccc(NC(C)=O)cc1	-13.2%
